Most compounds without a hit are left out; they make up all but 8.1% or so of the library.
RORgamma inh – qHTS for inhibitors of ROR gamma transcriptional activity; Drosophila S2 Gal4-RORgamma UAS-luciferase reporter, 20 h; Potency, µM (doses to about 53.6 µM), hits mostly inhibitors; 310,000 compounds, 5.4% hits; further: nearly all actives have a fitted effect of over 60% in size
Target sequence (P51450 whole entry, looked up, the tested form may be a part): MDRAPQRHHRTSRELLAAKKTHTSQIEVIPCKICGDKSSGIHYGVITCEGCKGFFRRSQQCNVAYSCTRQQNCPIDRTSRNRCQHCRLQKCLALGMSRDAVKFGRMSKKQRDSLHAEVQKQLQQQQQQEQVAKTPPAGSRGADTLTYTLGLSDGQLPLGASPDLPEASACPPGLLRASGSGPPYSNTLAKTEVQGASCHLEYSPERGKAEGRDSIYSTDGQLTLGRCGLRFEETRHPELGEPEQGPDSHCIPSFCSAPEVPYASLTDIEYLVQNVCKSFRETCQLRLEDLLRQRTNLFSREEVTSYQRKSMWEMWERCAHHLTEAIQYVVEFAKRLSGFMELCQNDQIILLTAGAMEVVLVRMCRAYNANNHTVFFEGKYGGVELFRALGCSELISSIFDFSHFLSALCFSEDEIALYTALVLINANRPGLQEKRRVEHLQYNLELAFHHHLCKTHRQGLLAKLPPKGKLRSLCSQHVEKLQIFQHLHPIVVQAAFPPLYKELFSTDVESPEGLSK
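Drosophila S2 cells stably expressing Gal4-DBD/mouse RORγ fusion under metallothionein promoter plus UAS-luciferase; compound 1 h, then 700 uM CuSO4 induction for 20 h at ambient temperature; inhibition read as reduced luminescence.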
ClpP mod – qHTS Assay for Activators of ClpP | ATP-dependent Clp protease proteolytic subunit (Bacillus subtilis (strain 168)), P80244 | purified B. subtilis ClpP, FRET peptide cleavage, 20 min | Potency, µM (highest dose often 57.5 µM) | 340,000 compounds, 1.9% hits | AID 651965, 2013; active means well fitted falling curve with a large enough effect; inconclusive means small, poorly fitted or top-dose-only effect; inactive means no such curve, though single readings can be large or run the other way; further: the source files actives as falling curves though it sought activators and does not explain the sign; nearly all actives have a fitted effect of over 65% in size
Target sequence (P80244 whole entry, looked up): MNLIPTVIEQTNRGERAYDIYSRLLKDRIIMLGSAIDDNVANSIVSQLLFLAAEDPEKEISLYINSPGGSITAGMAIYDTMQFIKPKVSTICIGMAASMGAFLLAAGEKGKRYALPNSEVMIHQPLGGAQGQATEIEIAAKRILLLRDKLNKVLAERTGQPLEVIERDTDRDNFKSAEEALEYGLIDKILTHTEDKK
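ClpP 10 microg/mL final, pH 8 Tris/KCl buffer with BSA, glycerol, Tween-20; compound pinned in; FRET-FV substrate; RT 20 min; Ex320/Em430; ΔFRET vs ADEP 5.8 microM, DMSO, no enzyme.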
Gal4-VP16 FLuc – VP16 counterscreen qHTS for inhibitors of ROR gamma transcriptional activity; Drosophila S2 Gal4-VP16 UAS-luciferase, luminescence, 20 h; Potency, µM (titrated, usually from 53.6 µM), most hits filed as inhibitors; 310,000 compounds, 3.5% hits; AID 2546, 2010;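 further: Gal4-VP16 expression switched on by copper sulfate through the metallothionein promoter; nearly all actives have a fitted effect of over 50% in size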
PINK1 modulator – A Quantitative High throughput Screen to Identify Chemical Modulators of PINK1 Expression; Potency, µM (top dose mostly 76.6 µM), usual class: activators; 410,000 compounds, 0.2% hits; AID 624263, 2012; PINK1 immunofluorescence, high-content cytometry, 24 h; active means well fitted activation curve with a large enough effect; inconclusive means small, poorly fitted or top-dose-only effect; cell line not stated here; further: nearly all actives have a fitted effect of over 65% in size
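Stable cell line, 250 cells/well, 12 h attachment; compounds pinned at 5 concentrations, 24 h; CCCP control. Fixed with nuclear dye, primary antibodies 12 h at 10 degrees C, secondary plus cell stain; laser-scanning cytometer read.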
Sfp PPTase inh – qHTS Assay for Inhibitors of Bacillus subtilis Sfp phosphopantetheinyl transferase (PPTase); Potency, µM, usual class: inhibitors; Biochemical Sfp PPTase activity, qHTS; AID 1490, 2009; 4'-phosphopantetheinyl transferase ffp (Bacillus subtilis), Q9F4F7; 310,000 compounds, 3.5% hits;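 further: the enzyme is Sfp with the accession as filed and its product quenches rhodamine fluorescence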
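Compounds were incubated with enzyme (final 15 nM) for 15 min at room temperature before substrate addition started the reaction. Fluorescence at 525 nm excitation, 598 nm emission was recorded immediately and after 30 minutes.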
Epigenetic derep – Quantitative High-Throughput Screen for Regulators of Epigenetic Control; murine LDR cells, GFP reporter derepression, 30 h; Potency, µM (top dose mostly 53.9 µM), actives largely listed as activators; 280,000 compounds, 0.2% hits; further: nearly all actives have a fitted effect of over 60% in size
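Murine LDR cells carrying a silenced, genomically integrated CMV-driven GFP reporter were exposed to compound for 30 hours at 37 C. After PBS washes, GFP-positive cells (20–120 um objects) were counted by laser-scanning microplate cytometry.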
A number is an active result; i = inactive; ? = inconclusive; nt = no result shown; ! = not confirmed by another sample; [ ] = remark or other dose. Unless noted, the call rests on the fitted dose curve; in most records, active means well fitted curve in the direction sought with a large enough effect; inconclusive means small, poorly fitted or top-dose-only effect, or another doubt; inactive means no such curve, though single readings can be large; an effect the other way counts as inactive or inconclusive.

SMILES | RORgamma inh | ClpP mod | Gal4-VP16 FLuc | PINK1 modulator | Sfp PPTase inh | Epigenetic derep
Cn1c2ccccc2c(=O)c2cc(C#CC3(O)CCCCC3)ccc21 | 11.2µM | i | 15.8µM | i | i | nt
CCOC(=O)C1=C(C)NC2=C(C(=O)CCC2)C1c1cc(OC)ccc1OC (stereo not drawn) | i | i | i | i | i | i
CCN(CC)c1cc2c(cc1F)c(=O)c(S(=O)(=O)c1ccc(C)cc1)cn2Cc1ccc(F)cc1 | nt | 13µM | nt | i | nt | i
Cc1ccc(-c2n[nH]c(=S)n2/N=C/c2cccn2C)cc1 | 3.16µM | i | 11.2µM | i | i | i
CCN1/C(=C/C(C)=O)Sc2ccc(OC)cc21 | i | i | i | i | i | i
COc1ccccc1-c1sc2ccccc2c1-c1ccc(OCCN2CCCCC2)cc1 | nt | 32µM | nt | i | nt | nt
Cc1ccc(NC(=O)CN2C(=O)N/C(=C/c3cc(C)n(-c4ccc(C(=O)O)cc4)c3C)C2=O)cc1 | i | nt | i | i | i | i
O=C(c1cccn1-c1nnc(N2CCCC2)s1)N1CCN(c2ccc(Cl)cc2)CC1 | nt | i | nt | i | nt | i
Cn1cc(/C=C(\C#N)C(=O)Nc2ncc(Cc3cccc(Cl)c3)s2)c2ccccc21 | 3.2µM | nt | 1.4µM | nt | i | ?
O=C(CSc1nnnn1C1CCCCC1)N1CCN(C(=O)c2ccco2)CC1 | 3.2µM | i | 7.9µM | i | i | i
CN(C)CCN(C(=O)c1cccs1)c1nc2cc3c(cc2s1)OCCO3 | i | i | i | i | i | nt
O=C(/C=C/Nc1ccc(Br)cc1F)c1ccco1 | 7.1µM | nt | 7.9µM | i | i | i
O=S(=O)(Nc1cccc2cccnc12)c1ccc2ccccc2c1 | 5.62µM | nt | 0.631µM | i | i | nt
CCN(CC)c1ccc2cc(-c3nc(-c4ccccc4F)no3)c(=O)oc2c1 | nt | 25µM | nt | i | nt | 13µM
CC1=C(C(=O)OCc2ccccc2)C(/C=C/c2ccccc2)NC(=S)N1 (stereo not drawn) | ? | i | 5.6µM | i | i | i
O=C(CSc1nnc(Cc2cccs2)n1Cc1ccco1)Nc1ccc(Cl)cc1Cl | ? | i | i | i | 28µM | i
CCOC(=O)c1sc(=S)n(C)c1NC(=O)c1ccc(OC)cc1 | i | i | i | i | 12.6µM | i
COc1cc2c(cc1OC)C(c1cc3ccc(C)cc3[nH]c1=O)N(C(=O)c1ccco1)CC2 (stereo not drawn) | ? | nt | ? | i | i | nt
COc1ccc([N+](=O)[O-])cc1NC(=O)C(C)Sc1nc(C)c(C)c(C)n1 (stereo not drawn) | i | 28µM | i | i | i | i
COc1cccc(-c2nnc(SCC(=O)NC3CCCCC3)o2)c1 | nt | i | nt | i | nt | i
O=C(CCC(=O)Nc1ccc(Cl)cc1Cl)N/N=C/c1ccc([N+](=O)[O-])o1 | ? | nt | 16µM | ? | i | i
Cc1ccc(S(=O)(=O)NCC(=O)N/N=C/c2ccc(Cl)cc2Cl)cc1 | ? | i | ? | i | 45µM | i
O=[N+]([O-])c1ccc(/C=N\NS(=O)(=O)c2ccc(F)cc2)o1 | ? | i | 14µM | i | ? | nt
CC1(C(=O)Nc2cccc3cccnc23)CCN1Cc1cccc2c1OCO2 (stereo not drawn) | nt | 32µM | nt | i | nt | nt
CC1(C)Oc2cc(N)c([N+](=O)[O-])cc2O1 | i | 32µM | i | i | i | i
SMILES | RORgamma inh | ClpP mod | Gal4-VP16 FLuc | PINK1 modulator | Sfp PPTase inh | Epigenetic derep
COc1ccc(NC(=O)CSc2ncc3c(n2)-c2ccccc2N(C)S3(=O)=O)cc1Cl | nt | i | nt | i | nt | i
CNC(=O)c1ccc(Nc2nnc(-c3ccc(C)c(S(=O)(=O)NC(C)(C)C)c3)c3ccccc23)cc1 | nt | ? | nt | i | nt | i
Cc1cc(C(=O)COC(=O)c2ccc([N+](=O)[O-])o2)c(C)n1CC1CCCO1 (stereo not drawn) | 20µM | i | i | i | i | i
Cc1ccc2c(c1)-c1c(ssc1=S)C(C)(C)N2C(=O)CSC1=NCCS1 | ? | i | i | i | i | i
Oc1ccc(/C=N/n2cnn(Cc3ccccc3Cl)c2=S)c(O)c1 | i[10 µM] | i | i | i | 14µM | i
COc1ccc(-n2c(=S)[nH]c3ncccc3c2=O)cc1 | ? | i | i | i | i | i
CCC(C)(C)n1nnnc1C(c1cc2cc(C)ccc2[nH]c1=O)N1CCCC1 (stereo not drawn) | i[0.365 µM] | ? | nt | i | 14µM | i
CC1CCN(c2ccc(-c3cccc(NC(=O)C(F)(F)F)c3)nn2)CC1 | ? | nt | 2.8µM | i | i | nt
COCCN1C(=O)/C(=C2/C(=O)N(CC(=O)Nc3ccccc3Cl)c3ccccc32)SC1=S | i | i | i | i | i | nt
COCCN=C1Sc2nc3ccc(C)cc3cc2CN1Cc1ccco1 | i | i | i | i | 45µM | i
COc1ccc(-c2cc(C)nc3c(-c4ccc(OC)c(OC)c4)c(C)nn23)cc1 | nt | i | nt | i | nt | i
COCCn1c(C23CC4CC(CC(C4)C2)C3)n[nH]c1=S | 4µM | i | 1.1µM | i | 32µM | i
[O-]/C(=C(\C(=S)Nc1cccc2ccccc12)[n+]1cccc(CO)c1)c1ccc(Cl)s1 | i | i | i | i | i | i
O=C(O)c1ccccc1NS(=O)(=O)c1ccc(Cl)c(Cl)c1 | nt | nt | nt | nt | nt | i
CCCCC1=CC2=C(c3ccco3)C(=O)C(C)(OC(=O)c3ccc(OC)cc3)C(=O)C2=CN1CCOC (stereo not drawn) | i | i | i | i | i | i
C=CCNC(=S)NS(=O)(=O)c1cccs1 | i | nt | i | i | 22µM | i
CCOC(=O)c1c(C)[nH]c(N=Nc2ccccc2Cl)c1C | ? | i | i | i | ? | i
C/C(CC(=O)Nc1cc(Cl)ccc1Cl)=N\NC(=O)COc1cccc(C)c1 | i | nt | i | i | i | nt
O=C(c1ccccc1)c1nc2c(n1O)CCCCC2 | i | i | i | i | i | i
CN(C)c1ccc(/C=C/c2ncnc3ccccc23)cc1 | nt | i | nt | ? | nt | nt
Cc1n[nH]c(=O)n1-c1ccc(C(C)(C)C)cc1 | i | nt | i | i | i | i
COc1ccc(C(=O)Nc2nnc(C3=COCCO3)o2)cc1OC | 1.6µM | i | 1.8µM | i | i | nt
CC(Oc1ccc(Cl)cc1Cl)C(=O)NC(=S)N1CCc2ccccc21 (stereo not drawn) | 0.71µM | i | 0.89µM | i | i | i
O=C(Cc1ccc(Cl)cc1)N/N=C/c1ccc(O)c(O)c1 | nt | i | nt | i | nt | nt
Nc1ncnc2n[nH]c(Nc3ccc(F)cc3)c12 | i | nt | i | nt | i | nt
Oc1ccc2oc3c(c2c1C=NCc1ccncc1)CCCC3 | ? | i | ? | i | 50µM | i

Screening results from PubChem.
